Results reported in PubChem BioAssay AID1508649 (National Center for Advancing Translational Sciences (NCATS), 2021).
Out of some 43,000 compounds screened, about 830 (1.9%) were called active. About 30% were inconclusive and are not listed. The calls were made as follows: active = clear falling dose curves in both reporters; inconclusive = both reporters move, but less clearly or upward; inactive = either reporter flat; the % is the NLuc reporter signal. Shown is part of a subset that was picked to be rich in actives. A call without a number means that no potency is given here.

Test: Cell-based coincidence reporter assay to measure PMP22 gene transcription in S16 Pmp22-F2sN cells - Primary screen
Details: S16 Pmp22-F2sN Schwann cells (luciferase reporters placed in the Pmp22 gene), FLuc/NLuc coincidence luminescence, 24 h; series mostly up to 57.5 µM
From the text: Assay Provider: Jim Inglese Ph.D. National Center for Advancing Translational Science, National Institutes of Health, Rockville, MD CMT is a heterogeneous group of neurological disorders that affect approximately 1 in 2,500 people. In particular, the most common form of CMT, CMT1A is genetically linked to the duplication of the PMP22 gene which leads to Schwann cell overexpression, thus manifesting itself as a typical case of dose-sensitive diseases. To identify small molecule compounds that can mediate the expression of PMP22 we developed a phenotypic assay screening strategy by utilizing genome editing techniques to construct Schwann cell lines containing novel reporter technology to monitor the transcriptional or translational regulation of PMP22. For high sensitivity we use a bioluminescent reporter system embedded in the 3' UTR of the PMP22 gene (S16(c9) Pmp22-F2sN) to identify compounds that inhibit gene expression. […] We can further discriminate the effect of all transcriptionally active molecules on PMP22 translation or stability with an assay that incorporates a short NLuc peptide (HiBiT) at the C-terminus of expressed PMP22 (S16(f8) PMP22-HiBiT) allowing alpha complementation and luminescence detection of membrane-associated PMP22 protein. These assays were screened against the NCATS Sytravon Library Collection. Miniaturization of these assays to 1536-well plate format for quantitative high throughput screening (qHTS) yielded rich data sets immediately from the qHTS assay (S16(c9) Pmp22-F2sN), when compared with data from a cell viability assay (Cell TiterGlo) to identify compounds that decreased the output signals through cellular toxicity to streamline the selection process of actives for subsequent characterization using the HiBiT assay (S16(f8) PMP22-HiBiT).
Cell-based coincidence reporter assay to measure PMP22 gene transcription in S16 Pmp22-F2sN cells PROTOCOL TABLE (format as described by Inglese J, Shamu CE and Guy RK. 2007) SEQUENCE No. (e.g., 1, 2, 3, etc.); […] (e.g., Cells, Incubation, Reagent, etc.); VALUE and DESCRIPTION. 1. Cells. Add 500-1,000 cells in 4 uL in growth media (DMEM High Glucose, No Phenol Red media + 10% heat-inactivated FBS + 1% Pen/Strep supplemented media) per well into Greiner 1536-well white/solid bottom high base, TC-treated plates. 2. Compounds. Library compounds and controls added at 23nL per well, transferred by Pin Tool. 3. Incubation. Incubate plates at 37C, 5% CO2, 95% RH for 24 h. 4. Reagent. Add 3.5uL Nano-Glo Dual-Luciferase Reporter Assay System reagent 1: Lysis and FLuc reagent per well of Greiner 1536-well plates. 5. Incubation. Incubate plates at room temperature for 10 min., protect from light. 6. Detector. FLuc luminescence measured using CCD-based camera (Viewlux). 7. Reagent. Add 3.5uL Nano-Glo Dual-Luciferase Reporter Assay System reagent 2: Stop&Glo reagent per well of Greiner 1536-well plates. 8. Incubation. Incubate plates at room temperature for 10 min., protect from light. 9. Detector. NLuc luminescence measured using CCD-based camera (Viewlux). NOTES (numbers refer to Sequence numbers above; values are from representative experiments) 6. Luminescence Read #1 (FLuc): Clear filter; Exposure = 10 sec, Gain = High, Speed = Slow, Binning = 2X 9. Luminescence Read #2 (NLuc): Clear filter; Exposure = 1 sec, Gain = High, Speed = Slow, Binning = 2X REFERENCES: 1. Inglese J, Shamu CE and Guy RK, Reporting data from high throughput screening of small molecule libraries, Nature Chemical Biology, 2007, 3(8): 438-441. doi.org/10.1038/nchembio0807-438 2. Yasgar A, Shinn P, Jadhav A, Auld DS, Michael S, Zheng W, Austin CP, Inglese J and Simeonov A, Compound Management for Quantitative High-Throughput Screening. J. Assoc. Lab. Auto., 2008, 13: 79-89. doi: 10.1016/j.jala.2007.12.004
Potency is read from the fitted curve at half-maximal effect.

Structure (SMILES)	Potency
CCOC(=O)C1CCN(C(=O)CSc2c3c(nc4ccc(Cl)cc24)CCCC3)CC1	18.9 µM (active)
COc1ccc(C(=O)N2CCC(c3nc4ccccc4o3)CC2)cc1	inactive
CCCCOc1ccc(Cn2c(=O)oc3ccc(C)cc32)cc1OC	inactive
CCCN1C(=O)C(O)(CC(=O)c2ccc(CC)cc2)c2cc(Br)ccc21 (stereo not given)	12.6 µM (active)
CCOC(=O)c1c(C)[nH]c(C)c1S(=O)(=O)N(C)CC(=O)N1CCN(c2ccccc2)CC1	inactive
COc1ccc(-c2nn3c(-c4ccc(OC)cc4)nnc3c3ccccc23)cc1	inactive
Cc1cc(C)nc(NS(=O)(=O)c2ccc(NC(=O)c3cc(=O)c4ccc(C)c(C)c4o3)cc2)n1	inactive
CCCn1c(=N)c(C(=O)NCc2ccccc2)cc2c(=O)n3cccc(C)c3nc21	2.24 µM (active)
Cc1ccc(NC(=O)Cn2cnc3nc4c(cc3c2=O)CCCC4)cc1Cl	inactive
CCN(CCCNC(=O)c1c(C)oc2ncn(CC(C)C)c(=O)c12)Cc1ccccc1	inactive
COc1ccc(OC)c(CCNC(=O)CCCn2c(=O)c3cccn3c3cccnc32)c1	inactive
Cc1ccc(C)c(N2CCN(C(=O)CCc3c(C)nc4c(c3C)c(=O)n(C)c(=O)n4C)CC2)c1	inactive
CCCCS(=O)(=O)c1oc(-c2cccs2)nc1S(=O)(=O)c1ccccc1	1.82 µM (active)
CCC1CCCCN1CCCNC(=O)c1cc2c(Cl)nc3ccccc3c2s1 (stereo not given)	17.8 µM (active)
Brc1ccc(-c2noc(-c3ccccc3)n2)o1	inactive
CC1=C(C(=O)OCc2ccc(C)cc2)C(c2ccccc2Cl)CC(=O)N1 (stereo not given)	inactive
Cc1ccc(C)c(N2CCN(C(=O)Cc3c(C(=O)O)c(C)cn3C)CC2)c1	inactive
COc1ccc(-c2onc(C)c2C)cc1S(=O)(=O)NCC1CCN(Cc2cccc(F)c2)CC1	14.1 µM (active)
O=C(CCS(=O)(=O)c1ccccc1)N(Cc1cccnc1)c1nc2c(F)cccc2s1	10.6 µM (active)
COc1ccccc1CNC(=O)C(=O)NCC(c1ccco1)S(=O)(=O)c1ccc(F)cc1 (stereo not given)	inactive
CCc1ccccc1NC(=O)N1CCN(C(=O)c2nsc3ccccc23)CC1	inactive
CCc1ccc(NS(=O)(=O)c2ccc3[nH]cc(C(=O)NCCc4cccc(C)c4)c(=O)c3c2)cc1	inactive
Cc1cccc(C(=O)Nc2ccc(-c3nc4ncccc4o3)cc2C)c1	inactive
O=C(C1COc2ccccc2O1)N(Cc1cccnc1)c1nc2c(F)cc(F)cc2s1 (stereo not given)	inactive

Structure (SMILES)	Potency
Cc1cc(N2CCN(c3cccc(C(F)(F)F)c3)CC2)n2nc(-c3ccccc3)nc2n1	inactive
CCSc1ncc(Cl)c(C(=O)Nc2cc(C)ccc2C)n1	inactive
CCOC(=O)c1[nH]c(C)c(CCC(=O)N2CCN(c3ccccc3)CC2)c1C	inactive
O=C(CCCn1c(=O)c2cccn2c2cccnc21)NCc1ccc(F)cc1	17.9 µM (active)
O=C(CCc1nc(CN2CCN(S(=O)(=O)c3ccc(F)cc3)CC2)no1)N1CCCCC1	inactive
O=C(NCCCc1ccccc1)c1ccc2c(c1)sc1nc(-c3ccc(F)cc3)cn12	inactive
Cc1ccc(NC(=O)c2nc(S(=O)(=O)Cc3cccc(C)c3)ncc2Cl)cc1	4.22 µM (active)
COc1cccc(CNC(=O)C(NS(=O)(=O)c2ccc3nc(C)sc3c2)C(C)C)c1 (stereo not given)	inactive
CCS(=O)(=O)c1nc(S(=O)(=O)c2ccc(C)cc2)c(NCc2ccc(Cl)cc2)s1	inactive
COc1cccc(CNC(=O)c2nnn(CC(=O)Nc3cc(Cl)ccc3C)c2N)c1	inactive
Cc1ccc(-c2noc(CSc3nnc(-c4ccc(Cl)cc4)n3C)n2)cc1	inactive
CCOCCCNC(=O)c1ccc2nc(CCc3ccccc3)oc2c1	inactive
CCOC(=O)c1oc2ccc(S(=O)(=O)n3nc(-c4ccccc4OC)cc3N)cc2c1C	14.4 µM (active)
COc1cccc(CNS(=O)(=O)c2cc3c(cc2C)n(C)c(=O)c(=O)n3C)c1	inactive
O=C(CSc1oc(-c2ccco2)nc1S(=O)(=O)c1ccc(Cl)cc1)c1ccccc1	inactive
Cc1nnc(SCC(=O)NCc2ccccc2Cl)c2nn(-c3ccccc3)c(C)c12	14.1 µM (active)
Cc1ccccc1CNC(=O)CSc1nnc(C)c2c(C)n(-c3ccccc3)nc12	16.8 µM (active)
COc1ccc(Cn2ccnc2SCC(=O)Nc2ccc3c(c2)OCO3)cc1	inactive
CCc1ccccc1NC(=O)Cc1cn(C)c2ccccc12	inactive
Cc1nnc(C)n1-c1ccc(C(=O)Nc2cccc(Br)c2)cc1	inactive
Fc1ccc(-c2nc(Nc3cccc(Cl)c3)nc3c2COc2ccccc2-3)cc1	inactive
COc1cccc(NC(=O)N2CCN(C(=O)c3nsc4ccccc34)CC2)c1	inactive
CCOC(=O)c1cccc(NC(=O)c2cc(CN3CCCC3)on2)c1	inactive
Cc1ccc(-c2cc(C(F)(F)F)c(C#N)c(SCC(=O)Nc3ccccc3)n2)cc1	inactive

Structure (SMILES)	Potency
Cc1cc2oc(C(=O)N(Cc3ccc(Cl)cc3)Cc3ccco3)c(C)c2cc1Cl	inactive
CCc1ccc2oc(-c3ccc(C)c(NC(=O)/C=C/c4ccco4)c3)nc2c1	inactive
COc1ccc(N2CCN(C(=O)c3c(C)oc4nc(C)nc(N5CCCC5)c34)CC2)cc1	inactive
COc1cc(NC(=O)C2CCN(c3cnccn3)CC2)cc(OC)c1	inactive
Cc1c(-c2nc(-c3ccc4c(c3)OCO4)no2)nnn1-c1ccc(Br)cc1F	inactive
Cc1cc(C)cc(NC(=O)CCS(=O)(=O)c2cc3c4c(c2)CCN4C(=O)CC3)c1	inactive
CCOc1ccccc1NC(=O)Cn1nnc(C(=O)Nc2ccc(C)c(C)c2)c1N	inactive
COc1ccccc1NC(=O)CN1C(=O)c2ccccc2Sc2ccc(C(=O)N3CCCC3)cc21	inactive
COc1cccc(NC(=O)N(Cc2cn(C)c3ccccc23)C2CCCCCC2)c1	10.6 µM (active)
CCc1ccc(Nc2nn3c(=O)c4cc5c(cc4nc3s2)OCO5)cc1	inactive
O=C(NCC(c1ccco1)S(=O)(=O)c1cccs1)c1ccc(F)cc1 (stereo not given)	inactive
Cc1ccc(NC(=O)CN2c3ccccc3S(=O)(=O)c3ccccc32)cc1F	inactive
CCOc1ccc(N(Cc2ccccc2)C(=O)c2nc(S(C)(=O)=O)ncc2Cl)cc1	1.5 µM (active)
CCOc1ccc(N2CC(c3nc4ccccc4n3CCOc3ccc(OC)cc3)CC2=O)cc1 (stereo not given)	inactive
Cc1ccc(CNC(=O)CSc2c3c(nc4cc(Cl)ccc24)CCCC3)cc1	inactive
CC1=C(C(=O)OCc2ccc(C)cc2)C(c2c(Cl)cccc2Cl)CC(=O)N1 (stereo not given)	inactive
CCC1=Nc2cc(C(=O)NCCCOC(C)C)ccc2Sc2ccc(C)cc21	8.54 µM (active)
CCOc1ccc(CNCc2c(C(=O)O)c(C)n(Cc3cccc(OC)c3)c2C)cc1OC	inactive
Cc1ccc2sc(N(Cc3cccnc3)C(=O)C3COc4ccccc4O3)nc2c1C (stereo not given)	inactive
CCOC(=O)C1CCCN(C(=O)c2ccc3c(c2)sc2nc(-c4ccc(CC)cc4)cn23)C1 (stereo not given)	inactive
CC(=O)c1ccc(N2CCN(C3C(=O)c4ccccc4N3C(C)=O)CC2)cc1 (stereo not given)	inactive
CC(C)S(=O)(=O)c1oc(-c2ccc(F)cc2)nc1S(=O)(=O)c1ccc(F)cc1	2.05 µM (active)
Cc1ccc(C)c2sc(NC(=O)c3ccc(S(=O)(=O)N4CCCC4)cc3)nc12	inactive
COc1ccc(OC)c(NC(=O)C2CCN(S(=O)(=O)c3ccc(C)cc3)CC2)c1	inactive

Structure (SMILES)	Potency
CCOC(=O)C1=C(c2ccccc2)Nc2ncnn2C1c1ccc(Cl)cc1 (stereo not given)	inactive
O=S(=O)(c1ccc2nc(NCc3ccccc3Cl)ccc2c1)N1CCCCC1	inactive
COc1cccc(C(=O)Nc2ccc3nc4n(c(=O)c3c2)CCCCC4)c1	inactive
Cc1ccc(-c2onc(C)c2C)cc1S(=O)(=O)Nc1ccccn1	inactive
CCOC(=O)c1cc(OC(=O)c2ccccc2Cl)n(-c2ccccc2)n1	inactive
O=C(Nc1ccc(F)cc1F)c1ccc2c(=O)n3c(nc2c1)CCCCC3	inactive
COc1ccc(/C=C/c2noc(-c3ccccc3O)n2)cc1OC	inactive
CCn1cc(C(=O)NCc2ccc(C)cc2)c(=O)c2cc(S(=O)(=O)N3CCc4ccccc4C3)ccc21	inactive
CC1=Nc2cc(C(=O)NCc3ccc(C)cc3)ccc2Sc2ccc(Cl)cc21	inactive
COc1cc(OC)cc(-c2nc3nc(C)c(CCC(=O)Nc4ccc(C)cc4)c(C)n3n2)c1	inactive
COc1cccc(NC(=O)C(=O)NCC(c2ccc3c(c2)OCO3)N2CCN(C)CC2)c1 (stereo not given)	inactive
O=C(CSc1nnc(-c2ccccc2F)o1)Nc1cccc(C(F)(F)F)c1	inactive
COc1cc(NC(=O)NCC2CCN(Cc3ccc(C)cc3)CC2)cc(OC)c1OC	inactive
CCc1ccc(NC(=O)c2nn(-c3ccc(C)cc3)c(=O)n(C)c2=O)cc1	inactive
COc1cc(NC(=O)c2nc3ccccc3nc2C)cc(OC)c1OC	inactive
O=c1cc(COc2cccc(C(F)(F)F)c2)nc2sc3c(n12)CCCC3	inactive
CCS(=O)(=O)c1ncc(N(Cc2ccc(F)cc2)Cc2ccco2)c(C(=O)Nc2cc(C)ccc2C)n1	inactive
Fc1cccc(-n2ncc3c2ncn2nc(-c4ccccc4Cl)nc32)c1	inactive
Cc1ccc(-n2c(=O)c3cccnc3n2CC(=O)NCc2ccc(F)cc2)cc1C	inactive
CCOC(=O)c1c(NC(=O)c2cc(-c3ccc(Cl)cc3)on2)sc2c1CCCC2	inactive
O=C(c1ccc2c(c1)N(Cc1ccc(F)cc1)C(=O)c1ccccc1S2(=O)=O)N1CCN(c2ccccn2)CC1	15.6 µM (active)
CCc1ccc(NC(=O)CN2CCSc3ccc(S(=O)(=O)N4CCCC4)cc32)cc1	17 µM (active)
COc1ccc(CNC(=O)CSc2nc3ccccc3nc2Cc2ccccc2)cc1	inactive
